Reference: the supplement of paper PMC6555819

Legend:
Experiment in all cases: PBM binding z-score (relative to random genomic background probes); higher = stronger binding; sequences stand for … in GC…GCGATTGACAGCGTAGAATGAAGG
[1] = tested on: RARb homodimer (NR concentration 270 nM)
In short: (§1)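 Random background probes are the reference for binding z-scores. These scores derive from regression-normalized fluorescence on custom Agilent 4×180K protein-binding microarrays incubated 1 h with ligand-free nuclear receptor dimers. Binding was detected with antibodies against each partner (one per run).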

[2] = tested on: RARg:RXRa (NR concentration 270 nM, RXRa partner concentration 90 nM)
In short: as §1

[3] = tested on: RARg homodimer (NR concentration 270 nM)
In short: as §1

[4] = tested on: RXRa DBDmut IVT, anti-RXR (DBD mutation: RXRa K156A/R161A, NR concentration 90 nM)
In short: as §1

[5] = tested on: RXRa homodimer (NR concentration 180 nM)
In short: as §1

[6] = tested on: THRa:RXRa (NR concentration 90 nM, RXRa partner concentration 90 nM)
In short: as §1

[7] = tested on: THRa homodimer (NR concentration 90 nM)
In short: as §1

[8] = tested on: VDR homodimer (NR concentration 270 nM)
In short: as §1

ACTTACGGGTCAACGACGTTATAGCACGCGTATA
PBM binding z-score [1]: 2.87 | PBM binding z-score [2]: 5.07 | PBM binding z-score [3]: 4.51 | PBM binding z-score [4]: 1.59 | PBM binding z-score [5]: 5.19 | PBM binding z-score [6]: 2.68 | PBM binding z-score [7]: 0.369 | PBM binding z-score [8]: 0.841

ATATGTCGGTTAGGGTCATTCAGAAAGTAGGGAA
PBM binding z-score [1]: 3.22 | PBM binding z-score [2]: 3.91 | PBM binding z-score [3]: 3.09 | PBM binding z-score [4]: 2.46 | PBM binding z-score [5]: 4.81 | PBM binding z-score [6]: 4.36 | PBM binding z-score [7]: 3.4 | PBM binding z-score [8]: 4.14

CGTCAAAGCTCAACTAAGGTAACGTAAAGCACGC
PBM binding z-score [1]: 0.161 | PBM binding z-score [2]: 0.118 | PBM binding z-score [3]: 0.236 | PBM binding z-score [4]: 0.155 | PBM binding z-score [5]: -0.0326 | PBM binding z-score [6]: 3.64 | PBM binding z-score [7]: 1.57 | PBM binding z-score [8]: -0.205

TCGAGTAGGTTACGGGGGCCTTCAGGGATGAAGA
PBM binding z-score [1]: 1.03 | PBM binding z-score [2]: 1.81 | PBM binding z-score [3]: 1.33 | PBM binding z-score [4]: 0.49 | PBM binding z-score [5]: 1.47 | PBM binding z-score [6]: 1.95 | PBM binding z-score [7]: 0.405 | PBM binding z-score [8]: 0.302

TGAATGAGGTGAAAGATCAGGGAACGTGGCGTCG
PBM binding z-score [1]: 0.154 | PBM binding z-score [2]: 1.51 | PBM binding z-score [3]: 0.868 | PBM binding z-score [4]: -0.365 | PBM binding z-score [5]: 2.17 | PBM binding z-score [6]: 2.78 | PBM binding z-score [7]: 0.878 | PBM binding z-score [8]: -0.213

TAGCCTAGGTCACGGGCCAGTATACCACGCGAAC
PBM binding z-score [1]: 3.83 | PBM binding z-score [2]: 5.12 | PBM binding z-score [3]: 5.43 | PBM binding z-score [4]: 0.27 | PBM binding z-score [5]: 4.73 | PBM binding z-score [6]: 3.83 | PBM binding z-score [7]: 1.84 | PBM binding z-score [8]: 0.425

TCGAGTAGGTTACGGGGGGATTCAGGGATGAAGA
PBM binding z-score [1]: 1.73 | PBM binding z-score [2]: 2.76 | PBM binding z-score [3]: 2.33 | PBM binding z-score [4]: 2.47 | PBM binding z-score [5]: 2.04 | PBM binding z-score [6]: 3.42 | PBM binding z-score [7]: 1.85 | PBM binding z-score [8]: 2.02

CTATGTAGGTTAAGGGGGTCTTTCAGTTTGAAAG
PBM binding z-score [1]: 1.69 | PBM binding z-score [2]: 1.56 | PBM binding z-score [3]: 1.25 | PBM binding z-score [4]: 0.662 | PBM binding z-score [5]: 1.48 | PBM binding z-score [6]: 1.94 | PBM binding z-score [7]: 0.841 | PBM binding z-score [8]: 1.31

TCGAGTAGGTTACGGGGGCATTAAGGGATGAAGA
PBM binding z-score [1]: 1.91 | PBM binding z-score [2]: 3.09 | PBM binding z-score [3]: 2.32 | PBM binding z-score [4]: 1.61 | PBM binding z-score [5]: 2.56 | PBM binding z-score [6]: 2.83 | PBM binding z-score [7]: 0.949 | PBM binding z-score [8]: 2.81

GCTTACGGGTCAAAGGTTATGGCATGAATAGAAT
PBM binding z-score [1]: 3.46 | PBM binding z-score [2]: 6.98 | PBM binding z-score [3]: 5.3 | PBM binding z-score [4]: 2.31 | PBM binding z-score [5]: 9.82 | PBM binding z-score [6]: 3.79 | PBM binding z-score [7]: 0.408 | PBM binding z-score [8]: 1.51

CCTAGTGGGCCAAAGGTCATTGATTCCAATGCTC
PBM binding z-score [1]: 4.6 | PBM binding z-score [2]: 5.89 | PBM binding z-score [3]: 4.92 | PBM binding z-score [4]: 1.92 | PBM binding z-score [5]: 6.9 | PBM binding z-score [6]: 3.22 | PBM binding z-score [7]: 0.756 | PBM binding z-score [8]: 3.23

ACTTACGGGTCAACGAAGTTATAGCACGCGTATA
PBM binding z-score [1]: 3.02 | PBM binding z-score [2]: 5.31 | PBM binding z-score [3]: 4.65 | PBM binding z-score [4]: 1.66 | PBM binding z-score [5]: 5.31 | PBM binding z-score [6]: 2.78 | PBM binding z-score [7]: -0.0625 | PBM binding z-score [8]: 0.948

ATCGAAAGGTCGTGAGGTGTGTATACAGAAAGGC
PBM binding z-score [1]: 2.68 | PBM binding z-score [2]: 4.5 | PBM binding z-score [3]: 4.17 | PBM binding z-score [4]: 1.67 | PBM binding z-score [5]: 4.81 | PBM binding z-score [6]: 2.44 | PBM binding z-score [7]: -0.109 | PBM binding z-score [8]: 1.16

CGTCCAAGGTCAAGCTCAGTGAAAGAGACTCGAA
PBM binding z-score [1]: 3.96 | PBM binding z-score [2]: 6.43 | PBM binding z-score [3]: 6.63 | PBM binding z-score [4]: 3.51 | PBM binding z-score [5]: 6.22 | PBM binding z-score [6]: 3.76 | PBM binding z-score [7]: 2.32 | PBM binding z-score [8]: 2.03

ATAGAAAGGTCGAAGGTGAGTATACCCACCCGAA
PBM binding z-score [1]: 2.36 | PBM binding z-score [2]: 4.23 | PBM binding z-score [3]: 3.8 | PBM binding z-score [4]: 0.55 | PBM binding z-score [5]: 4.9 | PBM binding z-score [6]: 2 | PBM binding z-score [7]: 0.0452 | PBM binding z-score [8]: 0.757

TCATATAGGTTAAGGTGAAAGTCGAACGATATGA
PBM binding z-score [1]: 1.66 | PBM binding z-score [2]: 2.3 | PBM binding z-score [3]: 2.08 | PBM binding z-score [4]: 0.797 | PBM binding z-score [5]: 2.45 | PBM binding z-score [6]: 3.33 | PBM binding z-score [7]: 2.71 | PBM binding z-score [8]: 0.253

ACTTACGGGTCAAGGAGGTTATAGCACGCGTATA
PBM binding z-score [1]: 3.46 | PBM binding z-score [2]: 5.23 | PBM binding z-score [3]: 4.78 | PBM binding z-score [4]: 2.07 | PBM binding z-score [5]: 5.73 | PBM binding z-score [6]: 3.33 | PBM binding z-score [7]: 0.489 | PBM binding z-score [8]: 2.26

CAAAGTAGGTCACGAAAGGTCAAAGTCGAATGAC
PBM binding z-score [1]: 6.1 | PBM binding z-score [2]: 8.06 | PBM binding z-score [3]: 8.76 | PBM binding z-score [4]: 2.36 | PBM binding z-score [5]: 8.62 | PBM binding z-score [6]: 4.95 | PBM binding z-score [7]: 1.49 | PBM binding z-score [8]: 3.31

TAGCCAAGGTCAGATCGGGCCAGTATACGCTATA
PBM binding z-score [1]: 3.41 | PBM binding z-score [2]: 4.59 | PBM binding z-score [3]: 5.1 | PBM binding z-score [4]: 1.75 | PBM binding z-score [5]: 3.58 | PBM binding z-score [6]: 4.32 | PBM binding z-score [7]: 1.09 | PBM binding z-score [8]: 1.11

CTATGTAGGTTAAGGGGCTCATTCAGTTTGAAAG
PBM binding z-score [1]: 0.464 | PBM binding z-score [2]: 0.537 | PBM binding z-score [3]: 0.331 | PBM binding z-score [4]: 0.357 | PBM binding z-score [5]: 0.409 | PBM binding z-score [6]: 0.521 | PBM binding z-score [7]: 0.0604 | PBM binding z-score [8]: 0.323

CGGAGTAGGTTACGAGGGGGCATTCAGTGCGAAT
PBM binding z-score [1]: 2.45 | PBM binding z-score [2]: 3.35 | PBM binding z-score [3]: 2.86 | PBM binding z-score [4]: 2.04 | PBM binding z-score [5]: 2.09 | PBM binding z-score [6]: 3.8 | PBM binding z-score [7]: 0.507 | PBM binding z-score [8]: 3.73

GCTTACGGGTCAAAGGTTATAGTATGAATAGAAT
PBM binding z-score [1]: 3.5 | PBM binding z-score [2]: 6.8 | PBM binding z-score [3]: 4.72 | PBM binding z-score [4]: 2.7 | PBM binding z-score [5]: 9.39 | PBM binding z-score [6]: 3.99 | PBM binding z-score [7]: 0.429 | PBM binding z-score [8]: 1.88

CTATGTAGGTTAAGGCGGTCATTCAGTTTGAAAG
PBM binding z-score [1]: 1.65 | PBM binding z-score [2]: 1.31 | PBM binding z-score [3]: 1.44 | PBM binding z-score [4]: 0.518 | PBM binding z-score [5]: 0.704 | PBM binding z-score [6]: 0.878 | PBM binding z-score [7]: -0.0284 | PBM binding z-score [8]: 0.465

CTATGTCGGTTAAGGGGGTCATTCAGTTTGAAAG
PBM binding z-score [1]: 4.04 | PBM binding z-score [2]: 4.91 | PBM binding z-score [3]: 4.15 | PBM binding z-score [4]: 2.98 | PBM binding z-score [5]: 5.04 | PBM binding z-score [6]: 3.9 | PBM binding z-score [7]: 3.17 | PBM binding z-score [8]: 6.54

CCGACGGGGGCAGAAAGGTTACCATACCATCCGG
PBM binding z-score [1]: 3.29 | PBM binding z-score [2]: 4.2 | PBM binding z-score [3]: 3.58 | PBM binding z-score [4]: 1.16 | PBM binding z-score [5]: 3.31 | PBM binding z-score [6]: 2.99 | PBM binding z-score [7]: 0.6 | PBM binding z-score [8]: 2.21

CGAACTAGGTCCTTGACAGGACAGTGAATAGTAA
PBM binding z-score [1]: -0.115 | PBM binding z-score [2]: 0.0551 | PBM binding z-score [3]: -0.0699 | PBM binding z-score [4]: 0.0443 | PBM binding z-score [5]: -0.00915 | PBM binding z-score [6]: 0.388 | PBM binding z-score [7]: -0.275 | PBM binding z-score [8]: -0.117

ATATGGAGGTTAGCTGGGGTCATTCAGACTAGGC
PBM binding z-score [1]: 4.32 | PBM binding z-score [2]: 4.94 | PBM binding z-score [3]: 3.85 | PBM binding z-score [4]: 2.22 | PBM binding z-score [5]: 6.26 | PBM binding z-score [6]: 5.44 | PBM binding z-score [7]: 3.66 | PBM binding z-score [8]: 5.52

TCGAGTAGGTTACGGAGGCATTCAGGGATGAAGA
PBM binding z-score [1]: 0.171 | PBM binding z-score [2]: 0.578 | PBM binding z-score [3]: 0.4 | PBM binding z-score [4]: -0.134 | PBM binding z-score [5]: 0.833 | PBM binding z-score [6]: 1.1 | PBM binding z-score [7]: -0.655 | PBM binding z-score [8]: -0.549
